Sampled rows, rich in hits. Any-hit rate of the full collection: about 2.3%.
TAG inh: inhibitors of triacylglycerol accumulation; H9c2 cells, Nile Red lipid (TAG) fluorescence; cells loaded with 200 µM oleic acid; inhibition, % at 12.5 µM; 0.66% of 230,000 active;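 active = pattern-corrected inhibition of lipid staining of at least 50% with the nuclear-stain viability signal not falling by more than 50%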;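 also: 0% = DMSO wells and 100% = triacsin C control wells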
H9c2 protect: modulators protecting cardiomyocytes from myocardial damage; H9c2 cardiomyocytes, H2O2 injury protection, ATPLite, 2 h; protection from H2O2 cell death, % at 20 µM; 0.63% of 360,000 active;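 active = compounds giving at least 50% protection of heart cells from peroxide-induced death in the single-dose screen, raw or plate-pattern-corrected value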;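 also: 0% = DMSO wells with peroxide and 100% = DMSO wells without peroxide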
FAS-TE inh: blocks the thioesterase domain of human fatty acid synthase; P49327; recombinant FAS-TE, OMFH fluorogenic substrate, fluorescence endpoint; inhibition, % at 15 µM; 0.67% of 360,000 active;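 active = compounds whose normalised, plate-corrected inhibition of enzyme fluorescence in the single-dose primary screen is 50% or more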;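 also: 0% = DMSO with enzyme and 100% = substrate without enzyme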
aDG glyco act: increases alpha dystroglycan glycosylation. Pro5-aDG cells, alpha-DG glycosylation AlphaScreen (IIH6); 0% Pro5, 100% B10-LARGE cell signal. activation, % at 10 µM. 0.22% of 360,000 active. AID 624168;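 active = activation of at least 8% versus controls, or a plate z-score of at least 8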;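 also: Pro5 are CHO cells carrying HIG-tagged alpha-DG that lacks glycosylation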
m-calpain inh: blocks pig calpain II enzyme activity; purified calpain II, fluorogenic peptide substrate, 30 min; inhibition, % at 16 µM; 0.37% of 220,000 active;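 active = inhibition above about 50%, limit read from the data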
MIN6 prolif: inducers of beta-cell replication in MIN6 cells; MIN6 cells proliferation, ATPlite luminescence, 48 h; cells starved in 0.2% serum; 100% = growth in 10% serum; AID 2380; 0.29% of 330,000 active; proliferation, % at 10 µM;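 active = compounds whose signal lies at least 3.5 SD above the mean of all wells on their plate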;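 also: 0% = DMSO-treated cells in low-serum medium and 100% = 10% serum control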
Active calls of the source: *; i = inactive; . = no result given; ! = not confirmed by another sample.

SMILES	TAG inh	H9c2 protect	FAS-TE inh	aDG glyco act	m-calpain inh	MIN6 prolif
COC(=O)c1ccccc1NC(=O)/C=C/c1cc(OC)c(OC)c(OC)c1	.	57*	12	0	-4	0
O=C(COC(=O)COc1cccc(Br)c1)NCc1ccc2c(c1)OCO2	-9	0	-7	0	.	-3
CC(C)(C)c1nc(SCC(=O)N2CCCC2)c2ccccc2n1	-12	18	1	1	-6	-1
O=C(CSc1nnc(-c2cccnc2)o1)Oc1ccccc1	8	27	-3	0	-11	-1
COCCCNC(=O)c1cc2c(-c3ccc(Cl)cc3)nn(C)c2s1	43	5	12	0	-87	-4
COc1ccc(-c2nnnn2C)cc1S(=O)(=O)Nc1ccc(C)cc1C	-3	9	5	0	.	-3
COC(=O)CCn1[nH]c(=O)c2ccccc2c1=O	.	2	-7	0	13	2
Cc1ccc(Oc2ccc(C(=O)NCc3ccncc3)cc2)cc1	-19	-23	-4	6	50*	.
COc1ccc(CC(=O)OCC(=O)Nc2ccc3[nH]c(=O)[nH]c3c2)cc1OC	-7	4	-5	0	.	.
COc1ccc(-c2csc(NC(=O)CCCc3nc4ccccc4c(=O)[nH]3)n2)cc1OC	2	91*	-2	0	.	0
CCc1cccc2c1Sc1ccccc1CC2N1CCNCC1 (centres undefined)	67*	-15	-33	0	.	-4
CCOC(=O)C1CCN(c2cc3c(cc2NC(=O)c2ccc(OC)c(OC)c2)n(C)c(=O)n3C)CC1	.	54*	12	0	.	2
COc1ccc([N+](=O)[O-])cc1NC(=O)C(C)c1ccccc1 (centres undefined)	.	2	45	0	-2	1
Cn1c(=O)[nH]c(=O)c2c1nc(N(CCO)Cc1ccccc1)n2CCCc1ccccc1	.	52*	5	0	-5	-1
COC(=O)C[C@H]1C=C[C@@H](NC(=O)Nc2c(C)noc2C)[C@@H](CO)O1	.	.	.	0	.	.
Cc1cc(-n2c(C)cc(C(=O)COc3ccc4ccc(=O)oc4c3)c2C)no1	.	70*	38	1	i	0
CCN1CCN(C2=C(NS(=O)(=O)c3ccc(Br)cc3)C(=O)c3ccccc3C2=O)CC1	.	-14	-2	7.7*	.	-2
O=C(Nc1ccc(S(=O)(=O)N2CCCCCC2)cc1)c1ccc(Br)o1	.	-1	20	0	55*	-2
CCOc1cc(/C=C2\SC(=N)N(c3nccs3)C2=O)ccc1OCCN1CCOCC1	.	54*	-3	1	-14	-1
CNC[C@H]1Oc2c(NC(=O)c3ccc(-c4nccs4)cc3)cccc2C(=O)N([C@@H](C)CO)C[C@@H]1C	.	7	-8	0	.	5
Cc1cccc([C@@H]2[C@@H]3C(=O)N(Cc4ccccc4)C(=O)[C@@H]3[C@]3(C)C(=O)N(c4ccc(C(F)(F)F)cc4)C(=O)N23)c1	-4	0	81*	0	.	-8
O=C(CCS(=O)(=O)c1ccccc1)NNC(=O)COc1ccc(F)cc1	0	13	-10	0	.	2
Cc1ccc([N+](=O)[O-])cc1NC(=O)CNC1CCCCC1	16	3	23	0	.	0
O=C(Nc1ccccc1)/C(=C/c1ccc([N+](=O)[O-])cc1)NC(=O)c1ccco1	.	1	4	0	.	-1
Fc1ccc(NC(=S)Nc2ccc3nccnc3c2)cc1	5	62*	3	0	-15	-3
SMILES	TAG inh	H9c2 protect	FAS-TE inh	aDG glyco act	m-calpain inh	MIN6 prolif
CC(C)CN1C(=O)C(=O)N(CC(=O)NCCCc2ccccc2)C1=O	-13	3	2	0	.	.
Cc1cn(-c2cc(C(=O)Nc3ccc(C)c(NC(=O)C(=O)c4c[nH]c5ccccc45)c3)cc(C(F)(F)F)c2)cn1	124*!	17	5	0	-70	-8
CC(C)(C)C(=O)Nc1cccc(-c2nnc(-c3cccc(NC(=O)C(C)(C)C)c3)o2)c1	31	64*	7	0	17	0
Cn1ncc(Cl)c1C(=O)N/N=C/c1ccccn1	.	51*	-11	0	-5	-1
CCOC(=O)CSc1nnc(CSc2nc3ccccc3c(=O)[nH]2)n1-c1ccccc1	4	51*	-4	0	-43	-1
CCN(CC)C(=O)CCc1nc2sc3c(c2c(=O)[nH]1)CCCC3	.	20	-12	0	19	-2
O=C1C(=O)N(CNc2ccccn2)c2ccccc21	59*	0	-6	0	18	-3
O=C(C[C@H]1C/C=C\CC[C@H](Cc2ccc(F)cc2)C(=O)O[C@H](c2ccccc2)CNC1=O)N[C@H](CO)Cc1ccccc1	13	90*	31	0	.	-4
O=C(/C=C/c1ccccc1)c1ccc2c(c1)OCCCCO2	-4	-22	3	0	-5	-7
O=C(N/N=C/c1cc(Br)cc(Br)c1O)c1cccc(S(=O)(=O)N2CCOCC2)c1	43	50*	26	0	-73	-5
COc1cc(C(=O)NCCNC(=O)c2ccco2)cc(OC)c1OC	-21	-2	0	0	.	.
O=C(NCCc1ccccc1Cl)c1ccc2nc3ccccc3c(=O)n2c1	.	58*	16	0	.	-6
O=C(COC(=O)Cn1[nH]c(=O)c2ccccc2c1=O)NNC(=O)c1ccc(Br)cc1	-5	83*	-6	0	.	0
O=C(O/N=C1\CCS(=O)(=O)c2sccc21)c1ccc(F)cc1	-10	8	-5	-1	60*	-3
CCOc1ccc(CCNC(=O)CSc2cc(=O)n(C)c3ccccc23)cc1OCC	.	-1	-3	0	20	0.0*
Cc1cc(C(=O)OCC(=O)NCCc2ccccc2)c2ccccc2n1	0	-9	3	0	.	6
COc1ccc2[nH]c3c(=O)n(/N=C/[C@H]4C(C)C=C(C)CC4C)c(=O)[nH]c3c2c1 (some centres undefined)	.	5	9	0	-41	-5
Oc1ccc(Cl)cc1C=Nc1ccc(Br)cc1	1	50*	-2	0	9	0
COc1cccc(/C=C2/C(=O)NN(c3ccc(Br)cc3)C2=O)c1O	-4	52*	-1	0	.	-3
CCN1CCN(Cc2ccc(NC(=O)c3cc(NC(=O)c4cc(-c5ccc(OC)cc5)n[nH]4)cc(OC)c3)cc2C(F)(F)F)CC1	69*	-2	6	-1	-56	-8
Cc1noc(C)c1NC(=O)N(C)C[C@@H]1Oc2ccc(NC(=O)Cc3cn(C)c4ccccc34)cc2CC(=O)N([C@H](C)CO)C[C@@H]1C	-2	12	-16	0	.	-1
O=C(CCc1nc2ccccc2c(=O)[nH]1)N1CCN(S(=O)(=O)c2cc(Cl)ccc2Cl)CC1	9	61*	8	0	.	.
O=C(COC(=O)c1cnc(Cl)c(Cl)c1)NC1CC1	10	-6	-5	0	.	2
O=C(Nc1ccc(Cl)cc1)c1csc([C@@H]2O[C@H](CO)[C@@H](O)[C@H]2O)n1	-2	3	-6	0	.	.

Screens: PubChem, several laboratories
